Values joined by “and” are separate entries in the source; they are usually repeats but may differ in a detail not shown here. Equal entries are not always repeated. Records with an inconclusive call do not appear. Unmarked numbers belong to inactive results. Active and inactive are the calls of the source. Calls come from the whole dose curve.
Assay: qHTS assay for small molecules that induce genotoxicity in human embryonic kidney cells expressing luciferase-tagged ATAD5 - cell viability (AID 651634); note: nearly all actives have a fitted effect of over 25% in size
Settings: HEK293T ATAD5-luc cells viability, CellTiter-Fluor, 15.5 h; series mostly up to 83.3 µM; activity, negative = cytotoxicity: at the top concentration
From the text: National Center for Advancing Translational Sciences [NCATS]
NIH Chemical Genomics Center [NCGC]
U.S. Environmental Protection Agency [EPA]
National Institutes of Environmental Health Sciences [NIEHS]
National Toxicology Program [NTP]
U.S. Food and Drug Administration [FDA]
Enhanced Level of Genome Instability Gene 1 (ELG1; human ATAD5) protein levels increase in response to various types of DNA damage. Using a luciferase reporter-gene tagged with ElG1, a cell-based assay [developed by Kyungjae Myung, NHGRI, NIH] was used to measure the induction of ATAD5 in human embryonic kidney cells (HEK293T). So, increase in luciferase activity can be used to identify the compounds that cause genetic stress. In addition to genotoxicity, these cells were also used to test for cytotoxicity by measuring the protease activity within live cells.
Tox21 Assay Protocol Summary:
For cytotoxicity screening, 2,000 cells in 5 uL/well were dispensed into white, solid-bottom 1536-well plates using a Multidrop Combi (Thermo Scientific) dispenser. Following transfer of 23 nL compound or DMSO vehicle by a pin tool, the plates were incubated 15.5 hr at 37C and 5% CO2. 1 ul CellTiter-Fluor reagent (Promega, Madison, WI) was then added to each plate and following 30 min incubation at 37C, fluorescence intensity was quantified on a ViewLux CCD-based plate reader.
% is set by controls: 0 for no effect and ±100 for the full control effect; potency is the fitted concentration of half-maximal effect.

Structure (SMILES)	activity, negative = cytotoxicity	Potency
Cn1cc(C2=C(c3cn(C4CCN(Cc5ccccn5)CC4)c4ccccc34)C(=O)NC2=O)c2ccccc21	2.16%	–
C=CC(=O)OCCCCOC(=O)C=C	–	54.5 µM (active)
Clc1ccc(CCC(Cn2ccnc2)Sc2c(Cl)cccc2Cl)cc1 (stereo not given)	10.1% [at 39.1 µM]	–
CC(C)[C@H](C(=O)OC(C#N)c1cccc(Oc2ccccc2)c1)c1ccc(OC(F)F)cc1 (stereo not given in full)	13.1%	–
CC(=O)[O-].CC(=O)[O-].[Hg+2]	–	54.5 µM (active)
Cc1cc(C(F)(C(F)(F)F)C(F)(F)F)ccc1NC(=O)c1cccc(I)c1C(=O)NC(C)(C)CS(C)(=O)=O	27.6%	–
CCOc1cc(C(C)(C)C)ccc1C1COC(c2c(F)cccc2F)=N1 (stereo not given)	-5.65%	–
CC(C)OC(=O)C(O)(c1ccc(Cl)cc1)c1ccc(Cl)cc1	-4.56%	–
CCCCOCN(C(=O)CCl)c1c(CC)cccc1CC	8.17%	–
C[C@@H]1O[C@@H](O[C@@H]2C=C3CC[C@@H]4[C@H](CC[C@]5(C)[C@@H](c6ccc(=O)oc6)CC[C@]45O)[C@@]3(C)CC2)[C@H](O)[C@H](O)[C@H]1O	–	0.0227 µM (active)
Fc1ccc(Oc2ccnc3cc(Cl)cc(Cl)c23)cc1	8.26%	–
COc1ccc(OC)c(CC(C)N)c1 (stereo not given)	2.68% [at 95.3 µM]	–
C[C@H]1O[C@@H](O[C@H]2[C@@H](O)C[C@H](O[C@H]3[C@@H](O)C[C@H](O[C@H]4CC[C@@]5(C)[C@H](CC[C@@H]6[C@@H]5CC[C@]5(C)[C@@H](C7=CC(=O)OC7)CC[C@]65O)C4)O[C@@H]3C)O[C@@H]2C)C[C@H](O)[C@@H]1O	–	53.1 nM (active) and 30.8 nM (active)
O=C1c2ccccc2C(=O)C1C(=O)C(c1ccccc1)c1ccc(Cl)cc1 (stereo not given)	–	3.06 µM (active)
Clc1ccc(C(c2ccc(Cl)cc2)C(Cl)(Cl)Cl)cc1	–	inactive
C[C@H]1CC[C@@H]2[C@@H](C)[C@H]3[C@H](C[C@H]4[C@@H]5CC=C6CC(O[C@@H]7O[C@H](CO)[C@H](O)[C@H](O[C@@H]8O[C@H](CO)[C@@H](O)[C@H](O)[C@H]8O)[C@H]7O[C@H]7O[C@@H](C)[C@H](O)[C@@H](O)[C@H]7O)CC[C@]6(C)[C@H]5CC[C@]34C)N2C1 (stereo not given in full)	–	26.6 µM (active) and 63.1 µM (active)
O=S(=O)(c1ccc(Cl)cc1)c1ccc(Cl)cc1	32.5% [at 95.3 µM]	–
COC(=O)N(C(=O)N1CO[C@@]2(C(=O)OC)Cc3cc(Cl)ccc3C2=N1)c1ccc(OC(F)(F)F)cc1	4.66%	–
Cc1cc(C(C)(C)c2cc(C)c(O)c(C)c2)cc(C)c1O	-13.7%	–
Clc1ccc(C(Cl)(Cl)Cl)c(Cl)c1	-15.4% [at 95.3 µM]	–

Structure (SMILES)	activity, negative = cytotoxicity	Potency
C[C@]12CC[C@H]3[C@@H](CCC4=CC(=O)CC[C@@]43C)[C@@H]1CC[C@@H]2O	19.4%	–
S=C=Nc1cccc2ccccc12	-12.2%	–
O=C(O)C1C2CCC(O2)C1C(=O)O (stereo not given)	–	inactive
CC(C)OC(=S)S	20.8%	–
COc1cc(N)c(Cl)cc1C(=O)NC1CN2CCC1CC2 (stereo not given)	16.4%	–
C=CC(=O)OCC(COC(=O)C=C)(COC(=O)C=C)COC(=O)C=C	–	12.2 µM (active)
COP(=O)(OC)SCn1c(=O)oc2cc(Cl)cnc21	-17.9%	–
CC1(C)C(/C=C(\Cl)C(F)(F)F)C1C(=O)OC(C#N)c1cccc(Oc2ccccc2)c1 (stereo not given)	22% [at 95.3 µM]	–
Clc1ccc(CSC(Cn2ccnc2)c2ccc(Cl)cc2Cl)cc1 (stereo not given)	12.5% [at 39.1 µM]	–
ClC1=C(Cl)C2(Cl)C3C(Cl)C=CC3C1(Cl)C2(Cl)Cl (stereo not given)	7.11%	–
CCCN(CC)CC1COC2(CCC(C(C)(C)C)CC2)O1 (stereo not given)	12%	–
CC(C)CC(C)(c1ccc(O)cc1)c1ccc(O)cc1	–	inactive
CC(=O)C(Cl)(Cl)Cl	–	13.2 µM (active)
CC(C)(C)c1ccc(CSc2cnn(C(C)(C)C)c(=O)c2Cl)cc1	-14.1%	–
Oc1cc(Cl)c(Cl)c(Cl)c1	-24.6%	–
CS(=O)(=O)c1ccc(C(=O)C2C(=O)CCCC2=O)c([N+](=O)[O-])c1	-19.1% [at 95.3 µM]	–
CC1(c2ccc(Oc3ccccc3)cc2)OC(=O)N(Nc2ccccc2)C1=O (stereo not given)	-19.4% [at 95.3 µM]	–
CCCN(CCC)CCc1c[nH]c2ccccc12	18.1%	–
c1ccc2c(c1)[nH]c1cnccc12	29.5%	–
C[C@@H]1CC[C@@]2(OC1)O[C@H]1[C@@H](O)[C@H]3[C@@H]4CC[C@H]5C[C@@H](O[C@@H]6O[C@H](CO)[C@H](O[C@@H]7O[C@H](CO)[C@@H](O)[C@H](O[C@@H]8OC[C@@H](O)[C@H](O)[C@H]8O)[C@H]7O[C@@H]7O[C@H](CO)[C@@H](O)[C@H](O[C@@H]8O[C@H](CO)[C@@H](O)[C@H](O)[C@H]8O)[C@H]7O)[C@H](O)[C@H]6O)[C@H](O)C[C@]5(C)[C@H]4CC[C@]3(C)[C@H]1[C@@H]2C	–	64.9 µM (active)
